These results are taken from PubChem BioAssay (NCI).

Molecules are shown by their SMILES. The panel holds about 83,000 compounds, 20% with a hit somewhere; the sample as a whole holds those more often.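 Percent growth is the endpoint: 0 to 100 indicates growth inhibition (40 means 60% inhibition), 0 means no net growth, and negative values indicate cell death.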 A number with no mark means an inactive call. Calls of active or inactive are those of the source. The calls were made as follows: active = growth percent below 10; inactive = the rest.

Among the test systems are DU-145 prostate; K-562 leukemia; MALME-3M melanoma; MDA-MB-231 breast; RXF 393 renal; SF-268 CNS; SF-295 CNS; SF-539 CNS; UACC-257 melanoma; M14 melanoma; HCT-15 colon; HT29 colon; SNB-19 CNS; U251 CNS; PC-3 prostate; SK-MEL-5 melanoma; UACC-62 melanoma; LOX IMVI melanoma; SK-MEL-28 melanoma; SNB-75 CNS.
What all share (assay): NCI-60 one-dose screen, 48 h (100 = growth as untreated, 0 = no growth, -100 = all killed)
Holding throughout (conditions): 10 µM unless noted

As for `CCOC(=O)C1=C(C)C(Cl)=N/C1=C\c1[nH]c(Cl)c(C)c1C(=O)OCC`, the growth in the test with DU-145 prostate is 111%; in the test with K-562 leukemia it was 91%; with MALME-3M melanoma, 107%; in the test on MDA-MB-231 breast it was 93%; in the test on RXF 393 renal, 115%; with SF-268 CNS, 101%. For the same molecule, the growth was 111% with SF-295 CNS; 100% with SF-539 CNS; 91.4% in the test on UACC-257 melanoma; 87.1% in the test on M14 melanoma; 99.1% in the test on HCT-15 colon; 91.9% with HT29 colon. The growth was 101% in the test with SNB-19 CNS; 94.1% with U251 CNS; 76.3% with PC-3 prostate; 96.8% in the test with SK-MEL-5 melanoma; 97.4% in the test with UACC-62 melanoma; 93.9% with LOX IMVI melanoma. The growth in the test on SK-MEL-28 melanoma was 122%.

Regarding `N=C(N)c1ccc(-c2ccc(-c3cc(Cl)cc(Cl)c3)s2)nc1`, the growth is 1.39% (active) with DU-145 prostate; -4.72% (active) in the test on K-562 leukemia; 78.6% in the test on MALME-3M melanoma; 61.1% with MDA-MB-231 breast; 90.3% in the test with RXF 393 renal; 88.4% in the test on SF-268 CNS. The growth is 57.1% with SF-295 CNS; 57.2% in the test with SF-539 CNS; 106% in the test on UACC-257 melanoma; 79.5% with M14 melanoma; -7.35% (active) in the test on HCT-15 colon; 13.2% in the test on HT29 colon. Further, the growth was 64.5% in the test on SNB-19 CNS; -36.1% (active) with U251 CNS; 71.3% in the test on PC-3 prostate; 94% in the test on SK-MEL-5 melanoma; 95.2% in the test with UACC-62 melanoma; -75.6% (active) in the test with LOX IMVI melanoma. Also, the growth in the test on SK-MEL-28 melanoma was 108%.

`CN1CCN(Cc2ccc(NC(=O)c3cncc(C#Cc4cnc(N)c5ncccc45)c3)cc2C(F)(F)F)CC1`: the growth with DU-145 prostate is 18.1%; in the test on K-562 leukemia it was 13.9%; in the test with MALME-3M melanoma it was -73.5% (active); in the test on MDA-MB-231 breast it was -78.7% (active); in the test on RXF 393 renal, -83.9% (active); with SF-268 CNS it was -18.1% (active). For the same molecule, the growth with SF-295 CNS is 31.2%; in the test on SF-539 CNS it was -87% (active); in the test on UACC-257 melanoma, 17.1%; in the test on M14 melanoma it was -87% (active); in the test with HCT-15 colon it was -30.2% (active); in the test on HT29 colon, -50.2% (active). Moreover, the growth in the test with SNB-19 CNS is 44.3%; in the test with U251 CNS, -37.6% (active); in the test with PC-3 prostate, 13.6%; in the test with SK-MEL-5 melanoma, -91.9% (active); in the test with UACC-62 melanoma, 6.71% (active); in the test with SK-MEL-28 melanoma, -86.8% (active).

In the case of `N#CC1=C(N)Oc2ccc3ccccc3c2C1c1ccc([N+](=O)[O-])cc1` (stereo not drawn), the growth in the test with DU-145 prostate is 104%; in the test on K-562 leukemia, 77.7%; in the test with MALME-3M melanoma, 51.4%; in the test on MDA-MB-231 breast it was 57.8%; in the test on RXF 393 renal it was 94.7%; in the test on SF-268 CNS, 80.5%. The growth is 84.6% with SF-295 CNS; 85.7% in the test with SF-539 CNS; 89.3% with UACC-257 melanoma; 89.7% in the test on M14 melanoma; 87.6% in the test with HCT-15 colon; 105% with HT29 colon. For the same molecule, the growth with SNB-19 CNS was 86.8%; with U251 CNS it was 94.2%; with PC-3 prostate, 69.8%; with SK-MEL-5 melanoma it was 86.2%; in the test on UACC-62 melanoma, 77.3%; in the test with LOX IMVI melanoma it was 74.6%. Also, the growth in the test on SK-MEL-28 melanoma was 99.1%.

Take `Cc1cn(-c2cc(NC(=O)c3cncc(C#Cc4c(N)ncc5ccc(F)cc45)c3)cc(C(F)(F)F)c2)cn1`: the growth is 70.5% in the test with DU-145 prostate; 3.34% (active) with K-562 leukemia; 21.5% in the test with MALME-3M melanoma; 27.1% in the test with MDA-MB-231 breast; 62.7% with RXF 393 renal; 64.6% with SF-268 CNS. Also, the growth was 85.2% with SF-295 CNS; 51.5% with SF-539 CNS; 52.9% in the test with UACC-257 melanoma; 26.6% in the test with M14 melanoma; 49.9% with HCT-15 colon; 8.94% (active) with HT29 colon. For the same molecule, the growth with SNB-19 CNS is 91.9%; with PC-3 prostate, 71.7%; in the test with SK-MEL-5 melanoma, 27.4%; in the test on UACC-62 melanoma, 33.8%; in the test with LOX IMVI melanoma, 23%; in the test on SK-MEL-28 melanoma, 42.4%.

In the case of `CN(C)CCCC1(c2ccc(F)cc2)OCc2cc(-c3cc4ccccc4s3)ccc21` (stereo not drawn), the growth in the test with DU-145 prostate is 18%; with K-562 leukemia, -17.5% (active); in the test with MALME-3M melanoma, -77.4% (active); with MDA-MB-231 breast it was -42.4% (active); with RXF 393 renal, 34.8%; in the test on SF-268 CNS it was 38.3%. For the same molecule, the growth in the test with SF-295 CNS was 70.4%; in the test on SF-539 CNS, -58.8% (active); with UACC-257 melanoma, -29.1% (active); with M14 melanoma, -68.7% (active); in the test with HCT-15 colon, -49% (active); with HT29 colon, -67.1% (active). In addition, the growth is 71.2% in the test on SNB-19 CNS; 28.8% in the test on PC-3 prostate; 60.9% with SK-MEL-5 melanoma; -62.1% (active) with UACC-62 melanoma; -93.6% (active) in the test with LOX IMVI melanoma; -87.5% (active) with SK-MEL-28 melanoma.

For `Oc1c(CN2CCOCC2)cc(COCc2ccccc2)c2cccnc12`, the growth in the test on DU-145 prostate is 38%; in the test with K-562 leukemia, 14.8%; with MALME-3M melanoma it was 21.2%; in the test with MDA-MB-231 breast, 43.1%; in the test on RXF 393 renal, 58.5%; with SF-268 CNS, 23.7%. The growth was 30.8% in the test on SF-295 CNS; 4.65% (active) with SF-539 CNS; -9.19% (active) with UACC-257 melanoma; 12% in the test on M14 melanoma; 20.5% in the test on HCT-15 colon; 88.2% in the test on HT29 colon. Also, the growth in the test on SNB-19 CNS is 35.7%; in the test with U251 CNS it was 11%; with PC-3 prostate, 31.4%; in the test on SK-MEL-5 melanoma, -12.3% (active); with UACC-62 melanoma, -25.7% (active); in the test on LOX IMVI melanoma it was 12.5%. The growth in the test with SK-MEL-28 melanoma was 36.3%.

Consider `C#CCO[C@H]1CC(CC#C)(CC#C)C(=O)[C@@H]2[C@H]1[C@H]1C[C@@H]3[C@@]4(C)CCC[C@@](C)(C(=O)OC)[C@@H]4CC[C@@]23C=C1C(C)C`, for which the growth in the test on DU-145 prostate is 97.7%; in the test on K-562 leukemia, 88.9%; in the test with MALME-3M melanoma, -35.9% (active); with MDA-MB-231 breast, 89.3%; in the test with RXF 393 renal, 102%; in the test on SF-268 CNS, 92.9%. In addition, the growth was 101% in the test with SF-295 CNS; 85.4% in the test with SF-539 CNS; 94.3% with UACC-257 melanoma; 95.5% with M14 melanoma; 98.2% in the test on HCT-15 colon; 55.7% in the test with HT29 colon. For the same molecule, the growth in the test on SNB-19 CNS was 93.4%; in the test with U251 CNS, 96.3%; in the test with PC-3 prostate it was 58.8%; in the test with SK-MEL-5 melanoma, 101%; in the test with UACC-62 melanoma it was 78.6%; in the test with LOX IMVI melanoma, -86.6% (active). In the test on SK-MEL-28 melanoma, the growth was 99.1%.

With `CN1CCN(CCOc2ccc(-c3cnc4c(-c5ccc(F)cc5)cnn4c3)cc2)CC1`, the growth in the test with DU-145 prostate is 42.2%; with K-562 leukemia, -6.74% (active); with MALME-3M melanoma, 53.5%; in the test on MDA-MB-231 breast it was 55.1%; in the test with RXF 393 renal it was 48.8%; in the test on SF-268 CNS, 56.9%. Moreover, the growth is 81% in the test with SF-295 CNS; 49.5% with SF-539 CNS; 28.4% in the test on UACC-257 melanoma; -29.8% (active) in the test with M14 melanoma; -15.8% (active) in the test with HCT-15 colon; 1.11% (active) in the test on HT29 colon. In addition, the growth in the test with SNB-19 CNS is 82%; in the test with U251 CNS, 38.2%; with PC-3 prostate, 47.5%; in the test on SK-MEL-5 melanoma, 61.2%; in the test with UACC-62 melanoma, 50.7%; in the test with SK-MEL-28 melanoma it was 79.4%.

For the molecule `C=CCC(CCCC)(C(=O)OCC)C(=O)OCC`, the growth in the test with DU-145 prostate was 121%; in the test with K-562 leukemia it was 104%; with MALME-3M melanoma, 106%; in the test with MDA-MB-231 breast it was 105%; in the test on RXF 393 renal, 105%; in the test on SF-268 CNS it was 113%. Also, the growth in the test on SF-295 CNS is 113%; with SF-539 CNS it was 100%; with UACC-257 melanoma, 100%; in the test with HCT-15 colon, 96%; in the test on HT29 colon, 102%; with SNB-75 CNS, 77.2%. Further, the growth was 102% in the test with U251 CNS; 94.8% with PC-3 prostate; 113% in the test on SK-MEL-5 melanoma; 99.6% in the test with UACC-62 melanoma; 99.7% in the test on LOX IMVI melanoma; 115% in the test with SK-MEL-28 melanoma.

In the case of `O=C(CI)NC(=O)NC(=O)NCc1ccccc1`, the growth in the test with DU-145 prostate is 78.2%; in the test on K-562 leukemia, -59.8% (active); in the test on MALME-3M melanoma, -59% (active); in the test on MDA-MB-231 breast, 11.3%; in the test with RXF 393 renal it was 48.5%; in the test on SF-268 CNS, 58.5%. Also, the growth with SF-295 CNS is 91.6%; in the test on SF-539 CNS, 27.3%; in the test with UACC-257 melanoma, 83%; in the test on HCT-15 colon, 17.4%; in the test with HT29 colon, 17.2%; in the test on SNB-75 CNS, 81.4%. Also, the growth is 101% with SNB-19 CNS; 84% with U251 CNS; 93.9% with PC-3 prostate; 56.1% with SK-MEL-5 melanoma; 79.3% with UACC-62 melanoma; -77.7% (active) in the test on LOX IMVI melanoma. Also, the growth with SK-MEL-28 melanoma was 49.4%.

Turning to `CN(C)c1ccc(-c2ccc3c(c2)c(-c2ccccc2)nc(=O)n3C)cn1`, the growth was 69.7% in the test with DU-145 prostate; 3.37% (active) in the test with K-562 leukemia; 62.6% in the test on MALME-3M melanoma; 50.4% in the test with MDA-MB-231 breast; 61.3% in the test with RXF 393 renal; 46.2% in the test with SF-268 CNS. The growth is 31.3% in the test on SF-295 CNS; 14.2% in the test on SF-539 CNS; 57.5% with UACC-257 melanoma; 30.4% with HCT-15 colon; 11.7% in the test on HT29 colon; 27.8% with SNB-75 CNS. Besides, the growth in the test with SNB-19 CNS is 34.3%; with U251 CNS, 30.4%; with PC-3 prostate, -42.8% (active); in the test with SK-MEL-5 melanoma it was 22%; in the test with UACC-62 melanoma it was 25.2%; in the test with LOX IMVI melanoma, 34.3%. In addition, the growth in the test on SK-MEL-28 melanoma is 55.2%.
